# Assay outcomes deposited in PubChem by Broad Institute.
# C diff growth = C. difficile growth inhibitors, primary screen, HTS | growth activity, negative = inhibition, % at 16 µg/mL (by protocol) | 86,000 tested, 0.25% active | Clostridium difficile clinical isolate growth, OD600, 24 h; active compounds read low | AID 1259249, 2017;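 active means mean growth activity at or below -80% and every replicate also at or below -80%; inconclusive means mean at or below -80% but some replicate above -80%; inactive means mean growth activity above -80%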;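 further: 0% = DMSO wells and -100% = levofloxacin 16 µg/mL wells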
# T cruzi growth-1 = T. cruzi intracellular proliferation inhibitors, primary screen, cell-based, beta-gal Tulahuen parasites, NIH3T3 host, luminescence. T. cruzi beta-gal in NIH3T3, GalScreen luminescence, 90 h. inhibition, % at 8.34 µM. 77,000 tested, 5.9% active;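 active means mean inhibition above about 93%, with at least 55% of replicates each passing it, limit read from the data, passing the limit was not always enough; inconclusive means only one of those two conditions holds; inactive means neither condition holds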
# T cruzi growth-2 = T. cruzi intracellular proliferation inhibitors, confirmation, cell-based, NIH3T3 host, beta-gal parasite, luminescence, cherry-pick; shares compounds with T cruzi growth-1; T. cruzi beta-gal in NIH3T3, GalScreen luminescence, 90 h; inhibition, % at 8.35 µM; 5,600 tested, 72% active;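 active means mean replicate inhibition above about 95% and at least 55% of replicates individually reaching it, limit read from the data; inconclusive means only one of the two criteria is met; inactive means neither criterion is met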
# T cruzi growth-3 = inhibitors of intracellular T. cruzi replication, confirmation, NIH3T3 host cells, beta-gal parasites, cherry-pick, set 2 | 5,600 tested, 21% active | shares compounds with T cruzi growth-1 | inhibition, % at 2.09 µM | T. cruzi beta-gal in NIH3T3, GalScreen luminescence, 90 h;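 active means mean inhibition above about 95%, with at least 55% of replicates also reaching it, limit read from the data; inconclusive means meets just one of the two conditions; inactive means meets neither condition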;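 further: plate controls were neutral control median for no effect and positive control median for full effect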
# 3T3 cytotox = cytotoxicity in mouse NIH/3T3 fibroblasts, confirmation, cytotoxicity control for T. cruzi proliferation inhibitor project, cell-based, cherry-pick, single point; 5,600 tested, 14% active; NIH/3T3 viability, CellTiter-Glo ATP luminescence, 90 h; AID 651742, 2012; cytotoxicity (signal decrease), % at 8.35 µM; shares compounds with T cruzi growth-1;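 active means mean signal decrease across replicates above about 35% based on untreated-well scatter, with enough replicates individually passing, limit read from the data; inconclusive means no rule stated though some were filed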;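 further: 0% = median of neutral control wells and 100% = median of positive control wells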
# 3T3 cytotox 2 = NIH/3T3 fibroblast cytotoxicity, confirmation, cytotoxicity control, cell-based, cherry-pick, single point, set 2; 5,600 tested, 56% active; NIH/3T3 viability, CellTiter-Glo ATP luminescence, 90 h; inhibition, % at 24.9 µM; shares compounds with T cruzi growth-1;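 active means mean loss of cell viability signal at or above a set limit, and enough replicates individually reaching it; inconclusive means meets only the mean limit or only the replicate share; inactive means meets neither condition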;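 further: 0% = median of neutral control wells and 100% = median of positive control wells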
# An asterisk follows results filed as active; ? = inconclusive; . = no result given. This is one part of a sample in which hits are shown more often than they occur.
SMILES,C diff growth,T cruzi growth-1,T cruzi growth-2,T cruzi growth-3,3T3 cytotox,3T3 cytotox 2
COc1cccc(-c2ccc3c(c2)[C@@H]2[C@@H](CCN2C(=O)Cc2ccccc2)[C@@H](CO)N3)c1,-28,17,.,.,.,.
CNC[C@H]1OCCCC[C@@H](C)Oc2ccc(NC(=O)Nc3ccc4c(c3)OCO4)cc2C(=O)N([C@H](C)CO)C[C@H]1C,0,70,.,.,.,.
O=C(C[C@@H]1C[C@@H]2c3cc(NC(=O)Nc4ccc(C(F)(F)F)cc4)ccc3O[C@@H]2[C@@H](CO)O1)NCc1ccc(Cl)cc1,.,112*,109*,24,-21,-1
N#C[C@@H]1[C@@H](c2ccccc2)[C@H](CO)N1S(=O)(=O)Cc1ccccc1,-2,37,.,.,.,.
CS(=O)(=O)N1CCCCN2[C@H](C1)[C@H](c1ccc(C#Cc3ccccn3)cc1)[C@@H]2CO,1,112*,96*,39,5,-6
CCCN(C)C[C@@H]1Oc2cc(C#Cc3ccc(F)cc3)ccc2S(=O)(=O)N([C@@H](C)CO)C[C@H]1C,4,94*,105*,40,31,106*
CN(C)C(=O)c1cccc(-c2ccc3c(c2)[C@@H]2[C@@H](CCN2C(=O)c2ccc4c(c2)OCO4)[C@@H](CO)N3)c1,4,30,.,.,.,.
C[C@H]1CCCCO[C@H](CN(C)C(=O)Cc2ccccc2)[C@@H](C)CN([C@@H](C)CO)C(=O)c2cc(NS(=O)(=O)c3cccs3)ccc2O1,-2,41,.,.,.,.
C[C@@H]1CCCCO[C@H](CN(C)C(=O)Nc2ccc(C(F)(F)F)cc2)[C@@H](C)CN([C@H](C)CO)C(=O)c2cc(N(C)C)ccc2O1,0,89,.,.,.,.
CN(C)C(=O)[C@H]1[C@H](CO)[C@H]2Cn3c(ccc(-c4cccc(F)c4)c3=O)[C@@H]1N2CCc1ccccc1,-1,-1,.,.,.,.
O=C(Cc1cccnc1)N1CC(=O)N2[C@H](C1)[C@@H](c1ccc(C3=CCCC3)cc1)[C@@H]2CO,-9,.,.,.,.,.
CC1C=NC(S(=O)(=O)N2CC[C@H]3[C@@H](CO)N(C)c4ccc(-c5ccccc5)cc4[C@H]32)=N1 (stereo partly specified),-6,91,.,.,.,.
CCCNC(=O)[C@H]1[C@H](CO)[C@H]2Cn3c(ccc(C4=CCCCC4)c3=O)[C@H]2N1C(=O)c1cnccn1,-2,34,.,.,.,.
CN(C)CC(=O)N1[C@H](C#N)[C@@H](c2ccc(C#CC3CCCCC3)cc2)[C@@H]1CO,1,72,.,.,.,.
CC(=O)N(C)C[C@@H]1Oc2cc(-c3cccc(F)c3)ccc2S(=O)(=O)N([C@H](C)CO)C[C@@H]1C,-1,26,.,.,.,.
COc1cccc(-c2ccc3c(c2)[C@H]2[C@H](CCN2C(=O)CN2CCOCC2)[C@@H](CO)N3)c1,-9,?,87,34,-9,-2
CC(C)CC#Cc1ccc([C@@H]2[C@H](CO)N3CCCCN(C(=O)NC4CCCC4)C[C@@H]23)cc1,19,31,.,.,.,.
COc1ccccc1-c1ccc([C@@H]2[C@H](C#N)N(C(=O)CN(C)C)[C@H]2CO)cc1,13,53,.,.,.,.
COc1ccc(NC(=O)Nc2ccc3c(c2)C(=O)N([C@@H](C)CO)C[C@H](C)[C@@H](CN(C)S(=O)(=O)c2c(C)noc2C)OCCCC[C@H](C)O3)cc1,-5,107*,102*,-8,-12,-7
CC(C)CC#Cc1ccc2c(c1)O[C@@H](CN(C)S(C)(=O)=O)[C@@H](C)CN([C@@H](C)CO)S2(=O)=O,3,80,.,.,.,.
COc1ccccc1NC(=O)N[C@H]1CC[C@H](CCn2cc(-c3ccccc3OC)nn2)O[C@@H]1CO,7,149*,20,22,1,?
CCCNC(=O)[C@H]1[C@H](CO)[C@H]2Cn3c(ccc(C4=CCCC4)c3=O)[C@H]2N1CCC,1,31,.,.,.,.
CC1C=NC(S(=O)(=O)N2CC[C@@H]3[C@H]2c2cc(-c4ccccc4)ccc2N(C)[C@H]3CO)=N1 (stereo partly specified),0,?,101*,84,-2,-11
C[C@@H]1CN([C@@H](C)CO)C(=O)c2cccc(NS(=O)(=O)c3cccs3)c2O[C@H]1CN(C)Cc1ccc(C(=O)Nc2ccccc2N)cc1,6,.,.,.,.,.
C[C@@H]1CN([C@H](C)CO)C(=O)c2cc(NC(=O)Cc3ccccc3)ccc2O[C@@H]1CN(C)Cc1ccc(C(F)(F)F)cc1,0,34,.,.,.,.
SMILES,C diff growth,T cruzi growth-1,T cruzi growth-2,T cruzi growth-3,3T3 cytotox,3T3 cytotox 2
COc1ccccc1S(=O)(=O)N[C@H]1C=C[C@H](CC(=O)N2CCN(C)CC2)O[C@@H]1CO,-5,24,.,.,.,.
COc1ccc(S(=O)(=O)N(C)C[C@H]2OCCCC[C@@H](C)Oc3ccc(NS(=O)(=O)c4cccs4)cc3C(=O)N([C@@H](C)CO)C[C@@H]2C)cc1,5,27,.,.,.,.
COc1ccc(NC(=O)N(C)C[C@H]2Oc3ccc(NS(=O)(=O)c4ccccc4)cc3C(=O)N([C@@H](C)CO)C[C@H]2C)cc1,2,19,.,.,.,.
COCCNC(=O)C[C@H]1CC[C@H]2[C@@H](COc3ccc(NC(=O)c4cc(C)on4)cc3C(=O)N2C)O1,-7,-17,.,.,.,.
Cc1ccc(S(=O)(=O)Nc2ccc3c(c2)C(=O)N([C@H](C)CO)C[C@@H](C)[C@H](CN(C)S(=O)(=O)c2ccccc2)OCCCC[C@@H](C)O3)cc1,-1,107*,106*,88,22,-3
Cc1ccccc1-c1ccc([C@H]2[C@@H](CO)N3CCCCN(C(=O)NC4CCCC4)C[C@H]23)cc1,-1,115*,108*,99*,20,106*
COCCNC[C@H]1[C@@H](c2ccccc2)[C@@H](CO)N1c1nc(C)c(C)s1,7,103*,83,39,-35,-7
Cc1ccc(S(=O)(=O)Nc2ccc3c(c2)C(=O)N([C@@H](C)CO)C[C@H](C)[C@H](CN(C)S(=O)(=O)c2ccccc2)OCCCC[C@H](C)O3)cc1,-14,111*,106*,79,9,8
C[C@H]1CCCCO[C@@H](CN(C)C(=O)Nc2ccc(C(F)(F)F)cc2)[C@@H](C)CN([C@@H](C)CO)C(=O)c2cc(NC(=O)NC3CCCCC3)ccc2O1,-5,123*,101*,113*,-10,2
COc1ccc(S(=O)(=O)N(C)C[C@@H]2Oc3ncc(C#Cc4ccc(OC)c(OC)c4)cc3C(=O)N([C@H](C)CO)C[C@@H]2C)cc1,0,111,.,.,.,.
